In paper PMC11062922 (Nature Chemical Biology, 2023):
Read-outs that look alike come from different tables or passages of the source.

Tests used:
AAK1 = conditions: read-out: apparent Kd, n = 1
AURKA = conditions: read-out: apparent Kd, n = 1

Lestaurtinib
potency estimated from few doses (AAK1; compound concentrations:100 nM and 1000 nM (sheet 'Lestaurtinib' of Supplementary Table 1),run:Lestaurtinib_02606_R2,Plate:MR019): 73.7 nM | potency estimated from few doses (AAK1; compound concentrations:100 nM and 1000 nM (sheet 'Lestaurtinib' of Supplementary Table 1),run:Lestaurtinib_02624_R1,Plate:MR020): 52 nM | potency estimated from few doses (AAK1; compound concentrations:100 nM and 1000 nM (sheet 'Lestaurtinib' of Supplementary Table 1),run:Lestaurtinib_02624_R2,Plate:MR020): 66.6 nM | potency estimated from few doses (AAK1; compound concentrations:100 nM and 1000 nM (sheet 'Lestaurtinib' of Supplementary Table 1),run:Lestaurtinib_02624_R3,Plate:MR020): 69.8 nM | potency estimated from few doses (AAK1; compound concentrations:100 nM and 1000 nM (sheet 'Lestaurtinib' of Supplementary Table 1),run:Lestaurtinib_02724_R1,Plate:MR021): 69.4 nM | potency estimated from few doses (AAK1; compound concentrations:100 nM and 1000 nM (sheet 'Lestaurtinib' of Supplementary Table 1),run:Lestaurtinib_02741_R2,Plate:MR023): 113 nM | potency estimated from few doses (AAK1; compound concentrations:100 nM and 1000 nM (sheet 'Lestaurtinib' of Supplementary Table 1),run:Lestaurtinib_02741_R3,Plate:MR023): 89.7 nM | potency estimated from few doses (AAK1; compound concentrations:100 nM and 1000 nM (sheet 'Lestaurtinib' of Supplementary Table 1),run:Lestaurtinib_02748_R1,Plate:MR024): 64.3 nM | potency estimated from few doses (AAK1; compound concentrations:100 nM and 1000 nM (sheet 'Lestaurtinib' of Supplementary Table 1),run:Lestaurtinib_02748_R2,Plate:MR024): 53.8 nM | potency estimated from few doses (AAK1; compound concentrations:100 nM and 1000 nM (sheet 'Lestaurtinib' of Supplementary Table 1),run:Lestaurtinib_02748_R3,Plate:MR024): 68.7 nM | potency estimated from few doses (AAK1; compound concentrations:100 nM and 1000 nM (sheet 'Lestaurtinib' of Supplementary Table 1),run:Lestaurtinib_02752_R1,Plate:MR025): 98.6 nM | potency estimated from few doses (AAK1; compound concentrations:100 nM and 1000 nM (sheet 'Lestaurtinib' of Supplementary Table 1),run:Lestaurtinib_02765_R3,Plate:MR026): 84.5 nM | potency estimated from few doses (AAK1; compound concentrations:100 nM and 1000 nM (sheet 'Lestaurtinib' of Supplementary Table 1),run:Lestaurtinib_02766_R1,Plate:MR027): 55 nM | potency estimated from few doses (AAK1; compound concentrations:100 nM and 1000 nM (sheet 'Lestaurtinib' of Supplementary Table 1),run:Lestaurtinib_02768_R3,Plate:MR028): 80.1 nM | potency estimated from few doses (AAK1; compound concentrations:100 nM and 1000 nM (sheet 'Lestaurtinib' of Supplementary Table 1),run:Lestaurtinib_02795_R1,Plate:MR022): 81.4 nM | potency estimated from few doses (AAK1; compound concentrations:100 nM and 1000 nM (sheet 'Lestaurtinib' of Supplementary Table 1),run:Lestaurtinib_02795_R3,Plate:MR022): 154 nM | potency estimated from few doses (AAK1; compound concentrations:100 nM and 1000 nM (sheet 'Lestaurtinib' of Supplementary Table 1),run:Lestaurtinib_02802_R1,Plate:MR029): 67.9 nM | potency estimated from few doses (AAK1; compound concentrations:100 nM and 1000 nM (sheet 'Lestaurtinib' of Supplementary Table 1),run:Lestaurtinib_02802_R2,Plate:MR029): 50.7 nM | potency estimated from few doses (AAK1; compound concentrations:100 nM and 1000 nM (sheet 'Lestaurtinib' of Supplementary Table 1),run:Lestaurtinib_02896_R1,Plate:MR030): 73.7 nM | potency estimated from few doses (AAK1; compound concentrations:100 nM and 1000 nM (sheet 'Lestaurtinib' of Supplementary Table 1),run:Lestaurtinib_02896_R3,Plate:MR030): 71.3 nM | potency estimated from few doses (AAK1; compound concentrations:100 nM and 1000 nM (sheet 'Lestaurtinib' of Supplementary Table 1),run:Lestaurtinib_03172_R2,Plate:MR031): 56 nM | potency estimated from few doses (AAK1; compound concentrations:100 nM and 1000 nM (sheet 'Lestaurtinib' of Supplementary Table 1),run:Lestaurtinib_03172_R3,Plate:MR031): 66.8 nM | potency estimated from few doses (AAK1; compound concentrations:100 nM and 1000 nM (sheet 'Lestaurtinib' of Supplementary Table 1),run:Lestaurtinib_03252_R1,Plate:MR032): 96.3 nM | potency estimated from few doses (AAK1; compound concentrations:100 nM and 1000 nM (sheet 'Lestaurtinib' of Supplementary Table 1),run:Lestaurtinib_03260_R1,Plate:MR033): 73.1 nM | potency estimated from few doses (AAK1; compound concentrations:100 nM and 1000 nM (sheet 'Lestaurtinib' of Supplementary Table 1),run:Lestaurtinib_03260_R2,Plate:MR033): 77.8 nM | potency estimated from few doses (AURKA; compound concentrations:100 nM and 1000 nM (sheet 'Lestaurtinib' of Supplementary Table 1),run:Lestaurtinib_02339_R1,Plate:MR001): 20 nM | potency estimated from few doses (AURKA; compound concentrations:100 nM and 1000 nM (sheet 'Lestaurtinib' of Supplementary Table 1),run:Lestaurtinib_02339_R2,Plate:MR001): 18 nM | potency estimated from few doses (AURKA; compound concentrations:100 nM and 1000 nM (sheet 'Lestaurtinib' of Supplementary Table 1),run:Lestaurtinib_02339_R3,Plate:MR001): 18.4 nM | potency estimated from few doses (AURKA; compound concentrations:100 nM and 1000 nM (sheet 'Lestaurtinib' of Supplementary Table 1),run:Lestaurtinib_02364_R2,Plate:MR002): 21.3 nM | potency estimated from few doses (AURKA; compound concentrations:100 nM and 1000 nM (sheet 'Lestaurtinib' of Supplementary Table 1),run:Lestaurtinib_02367_R1,Plate:MR003): 16.3 nM | potency estimated from few doses (AURKA; compound concentrations:100 nM and 1000 nM (sheet 'Lestaurtinib' of Supplementary Table 1),run:Lestaurtinib_02367_R2,Plate:MR003): 18.4 nM | potency estimated from few doses (AURKA; compound concentrations:100 nM and 1000 nM (sheet 'Lestaurtinib' of Supplementary Table 1),run:Lestaurtinib_02367_R3,Plate:MR003): 18.1 nM | potency estimated from few doses (AURKA; compound concentrations:100 nM and 1000 nM (sheet 'Lestaurtinib' of Supplementary Table 1),run:Lestaurtinib_02381_R3,Plate:MR004): 17.5 nM | potency estimated from few doses (AURKA; compound concentrations:100 nM and 1000 nM (sheet 'Lestaurtinib' of Supplementary Table 1),run:Lestaurtinib_02407_R1,Plate:MR005): 16.3 nM | potency estimated from few doses (AURKA; compound concentrations:100 nM and 1000 nM (sheet 'Lestaurtinib' of Supplementary Table 1),run:Lestaurtinib_02407_R2,Plate:MR005): 18.3 nM | potency estimated from few doses (AURKA; compound concentrations:100 nM and 1000 nM (sheet 'Lestaurtinib' of Supplementary Table 1),run:Lestaurtinib_02407_R3,Plate:MR005): 18.2 nM | potency estimated from few doses (AURKA; compound concentrations:100 nM and 1000 nM (sheet 'Lestaurtinib' of Supplementary Table 1),run:Lestaurtinib_02422_R1,Plate:MR006): 15.3 nM | potency estimated from few doses (AURKA; compound concentrations:100 nM and 1000 nM (sheet 'Lestaurtinib' of Supplementary Table 1),run:Lestaurtinib_02422_R2,Plate:MR006): 7.4 nM | potency estimated from few doses (AURKA; compound concentrations:100 nM and 1000 nM (sheet 'Lestaurtinib' of Supplementary Table 1),run:Lestaurtinib_02437_R1,Plate:MR007): 20.9 nM | potency estimated from few doses (AURKA; compound concentrations:100 nM and 1000 nM (sheet 'Lestaurtinib' of Supplementary Table 1),run:Lestaurtinib_02437_R2,Plate:MR007): 21.8 nM | potency estimated from few doses (AURKA; compound concentrations:100 nM and 1000 nM (sheet 'Lestaurtinib' of Supplementary Table 1),run:Lestaurtinib_02437_R3,Plate:MR007): 3.54 nM | potency estimated from few doses (AURKA; compound concentrations:100 nM and 1000 nM (sheet 'Lestaurtinib' of Supplementary Table 1),run:Lestaurtinib_02438_R1,Plate:MR008): 15.4 nM
